# PubChem BioAssay (NCI)
# About 83,000 compounds went through this panel and 20% of them were active in at least one assay; those are over-represented in the sample as a whole.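 Activity criterion: percent growth below 10, measured after cells in 96-well plates were exposed to a single compound concentration for 48 hours.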 Unmarked numbers belong to inactive results. Active and inactive are the calls of the source.
# Experiments:
# Assay in all cases: NCI-60 one-dose screen, 48 h (100 = growth as untreated, 0 = no growth, -100 = all killed)
# Conditions in all cases: 10 µM
# K-562 leukemia = system: K-562 leukemia
# MALME-3M melanoma = system: MALME-3M melanoma
# MDA-MB-231 breast = system: MDA-MB-231 breast
# SF-268 CNS = system: SF-268 CNS
# SF-295 CNS = system: SF-295 CNS
# SF-539 CNS = system: SF-539 CNS
# UACC-257 melanoma = system: UACC-257 melanoma
# M14 melanoma = system: M14 melanoma
# HCT-15 colon = system: HCT-15 colon
# HT29 colon = system: HT29 colon
# SNB-75 CNS = system: SNB-75 CNS
# SNB-19 CNS = system: SNB-19 CNS
# U251 CNS = system: U251 CNS
# PC-3 prostate = system: PC-3 prostate
# SK-MEL-5 melanoma = system: SK-MEL-5 melanoma
# LOX IMVI melanoma = system: LOX IMVI melanoma
# SK-MEL-28 melanoma = system: SK-MEL-28 melanoma
# RXF 393 renal = system: RXF 393 renal
# UACC-62 melanoma = system: UACC-62 melanoma
# SK-MEL-2 melanoma = system: SK-MEL-2 melanoma
SMILES,growth (K-562 leukemia),growth (MALME-3M melanoma),growth (MDA-MB-231 breast),growth (SF-268 CNS),growth (SF-295 CNS),growth (SF-539 CNS),growth (UACC-257 melanoma),growth (M14 melanoma),growth (HCT-15 colon),growth (HT29 colon),growth (SNB-75 CNS),growth (SNB-19 CNS),growth (U251 CNS),growth (PC-3 prostate),growth (SK-MEL-5 melanoma),growth (LOX IMVI melanoma),growth (SK-MEL-28 melanoma),growth (RXF 393 renal),growth (UACC-62 melanoma),growth (SK-MEL-2 melanoma)
COc1cc(/C=C2\Oc3cc(OCC(=O)c4ccccc4)ccc3C2=O)cc(OC)c1OC,105%,114%,95.6%,105%,91.5%,121%,132%,125%,103%,112%,104%,118%,90.1%,85.2%,98.7%,98.5%,108%,–,–,–
COc1cc(-c2cc(/C=C3\C(=O)Nc4ccc(Cl)cc43)[nH]n2)cc(OC)c1OC,8.43% (active),–,52.4%,38.2%,46.9%,45.1%,18.7%,5.02% (active),7.21% (active),24.2%,-5.13% (active),49.9%,32.1%,-13.2% (active),-68.8% (active),5.85% (active),-1.56% (active),69.2%,-59.6% (active),-19.1% (active)
COc1ccc2c(c1)C(=O)c1c-2c(=O)n(CCCN(C)C)c2cc(OC)c(OC)cc12,64.5%,–,103%,46.9%,20.7%,55%,100%,48.4%,82.2%,60.6%,48.9%,59.2%,43.8%,72.2%,86.8%,17.3%,111%,89.4%,77%,69%
O=C(CC(NC(=O)OCc1ccccc1)C(=O)OCc1ccccc1)OCc1ccccc1 (centres undefined),112%,–,123%,103%,110%,111%,94.2%,90.5%,106%,98.6%,113%,109%,90.4%,93.8%,94.1%,101%,108%,125%,97.2%,–
O=C(NC(Cc1ccc(O)cc1)C(=O)N=Nc1c(O)[nH]c2ccccc12)c1ccccc1 (centres undefined),107%,–,110%,97.8%,97.4%,98.3%,97.5%,94%,103%,101%,96.2%,96.9%,97.7%,98.5%,92.4%,89.1%,109%,108%,88.1%,–
Clc1cccc(-c2nc(-c3cccs3)no2)c1,102%,–,81.4%,106%,92.2%,92.6%,110%,105%,47.4%,106%,81.5%,104%,90.3%,103%,90.1%,93.1%,115%,113%,89.8%,116%
Cc1cc2ccccc2nc1-c1ccccc1F,110%,–,112%,101%,107%,107%,89.6%,108%,101%,119%,112%,110%,91.1%,94.3%,102%,97.8%,116%,99%,105%,111%
COc1ccc(-c2nc3sc(-c4ccc(OC)cc4)c(-c4ccc(OC)cc4)n3c2/C=C/c2ccc(C(C)C)cc2)cc1,105%,–,90.9%,106%,96.6%,94.3%,95.6%,98.4%,92.5%,92.5%,55.9%,103%,102%,79.4%,99.9%,98.6%,100%,92.4%,86.9%,84.3%
COc1cc2c(cc1OC)N(CCO)C1=C(C(=O)OC1)C2c1ccc(Cl)c(Cl)c1 (centres undefined),88.7%,–,96.8%,100%,103%,99.3%,103%,112%,98.2%,94%,106%,98.3%,96.8%,99.2%,99.5%,95.9%,120%,97.8%,101%,–
CCN(CC)CCN1CC(=O)Nc2cc(Cl)ccc21,120%,–,116%,108%,103%,105%,102%,93.9%,107%,112%,92.1%,104%,99.7%,90.8%,98.6%,102%,115%,122%,94.4%,104%
Nc1nccc(Nc2ccccc2)n1,102%,–,118%,109%,104%,93.5%,95.8%,108%,110%,121%,90.9%,116%,104%,102%,107%,109%,116%,112%,105%,–
Cc1ncc(-c2ccoc2)c(NC2CCCCCC2)n1,106%,–,108%,98.9%,102%,110%,96.4%,101%,103%,99.4%,97%,105%,93.5%,105%,99.6%,96.9%,128%,113%,104%,–
CCc1ccc2c(c1)N(CCO)C1=C(C(=O)OC1)C2c1cc(OC)c(OC)c(OC)c1 (centres undefined),10.5%,–,-28% (active),21.7%,-28.4% (active),-9.69% (active),50.5%,10.2%,6.93% (active),-24.2% (active),49.3%,21.7%,10.9%,26.9%,-14.5% (active),25%,64.5%,53.4%,16.2%,–
COc1ccc(-c2ccc3cc(C(=O)Nc4ccc(O)c(C(=O)/C=C/c5cc(OC)c(OC)c(OC)c5)c4)ccc3c2)cc1,59%,–,85.6%,105%,101%,103%,97.9%,89.1%,80.4%,95.3%,94%,96.1%,92.6%,65.5%,72.6%,81.3%,106%,93%,71.1%,99.5%
O=C1OCC2=C1C(c1cccc(Cl)c1)c1cc3c(cc1N2CCO)OCCO3 (centres undefined),17.5%,–,-3.22% (active),23.1%,-16.5% (active),-3.57% (active),44.6%,12.9%,8.81% (active),2.11% (active),29.2%,37.4%,0.324% (active),21.3%,-8.57% (active),22.2%,57.7%,33.9%,27.9%,–
CCN1CCC(CCOC)(CN2c3ccccc3Sc3ccc(Cl)cc32)C1 (centres undefined),-15.2% (active),–,35%,63.3%,72.4%,78%,24.6%,-65.9% (active),49.1%,7.66% (active),47.8%,70.8%,40.5%,35.7%,-49.1% (active),-5.49% (active),58.2%,37.3%,-46.7% (active),88.5%
ClC(Cl)(Cl)c1nc2nccnc2[nH]1,101%,102%,–,113%,78.9%,99.6%,108%,103%,103%,102%,83.4%,102%,104%,102%,113%,102%,110%,111%,107%,109%
